{"source": "paper PMC10726135", "about": "“HNF4α isoforms regulate the circadian balance between carbohydrate and lipid metabolism in the liver”", "note": "Over roughly 18,000 sequences, “log2 normalized intensity” has its median near 0.36; the highest 2% begin near 7.3. The full list was thinned out, with the highest values kept by preference.", "data": [{"target": "T1, HNF4alpha8 (COS-7 nuclear extract) (Homo sapiens, UniProt P41235-5 1-452)", "T1 sequence": "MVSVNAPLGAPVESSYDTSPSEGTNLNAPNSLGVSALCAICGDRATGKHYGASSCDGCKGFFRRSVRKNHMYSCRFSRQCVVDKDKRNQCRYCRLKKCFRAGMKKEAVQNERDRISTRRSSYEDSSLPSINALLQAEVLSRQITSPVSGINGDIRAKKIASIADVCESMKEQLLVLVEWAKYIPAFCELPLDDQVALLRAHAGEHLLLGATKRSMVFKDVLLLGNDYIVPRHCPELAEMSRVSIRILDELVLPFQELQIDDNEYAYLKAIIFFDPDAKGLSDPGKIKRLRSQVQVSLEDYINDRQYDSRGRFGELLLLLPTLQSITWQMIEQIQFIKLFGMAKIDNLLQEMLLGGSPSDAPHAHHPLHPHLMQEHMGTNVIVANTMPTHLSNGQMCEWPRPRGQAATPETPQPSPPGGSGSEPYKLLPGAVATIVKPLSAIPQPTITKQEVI", "test": "protein-binding microarray; COS-7 nuclear extract on double-stranded Agilent 4x180k PBM; binding buffer, salt, pH and temperature not given in the material; high values mean tight binding", "details": "chain copies: 2; label: 3' end of strand 1 on the slide; dsDNA, one strand shown", "procedure,_shortened": "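Nuclear extracts from COS-7 cells expressing a transiently transfected human HNF4α isoform were put on a custom Agilent SurePrint G3 4x180k array carrying ~44,000 double-stranded ~60-nt test sequences in quadruplicate. Imaging used an Agilent G2565CA scanner at 2-µm resolution. Binding signal is the background-corrected, normalized gProcessedSignal from Agilent software.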", "units": {"binding signal": "log2 normalized intensity"}, "values": [{"sequence": "GACCAGTCTGCCTGACTCCAGAGTCCAAACGCCTAGGGAGATTAGAGTATCGGTCGA", "binding signal": 4.23}, {"sequence": "CCCTGCCACTCTTTTTTAGACTTTGACCTCGCCTAGGGAGATTAGAGTATCGGTCGA", "binding signal": 10.2}, {"sequence": "TCACCATATCCCTGAGAGGCCAGTTTGACCGCCTAGGGAGATTAGAGTATCGGTCGA", "binding signal": 3.28}, {"sequence": "CTGATTTAGCTATTTGACCTTCGGCCTCAAGCCTAGGGAGATTAGAGTATCGGTCGA", "binding signal": 8.73}, {"sequence": "ATCTTTGACCTGGAGCATGACCCTTTGCAGGCCTAGGGAGATTAGAGTATCGGTCGA", "binding signal": 3.64}, {"sequence": "CGCTGCGGGTCACGTGCCGCTGCGGGTCACGCCTAGGGAGATTAGAGTATCGGTCGA", "binding signal": 2.61}, {"sequence": "GTCCACACATTCCTAGACCTTTGACCTTTAGCCTAGGGAGATTAGAGTATCGGTCGA", "binding signal": 8.88}, {"sequence": "TTCAGGCAGGAATGCTGAACAATTGATTTAGCCTAGGGAGATTAGAGTATCGGTCGA", "binding signal": -0.858}, {"sequence": "CACCTTTGGATCCAGCTCCTGATGTTTGGTGCCTAGGGAGATTAGAGTATCGGTCGA", "binding signal": 2.43}, {"sequence": "ATGGAAGGACCTTGGACTGAAGACTGGAACGCCTAGGGAGATTAGAGTATCGGTCGA", "binding signal": 3.17}, {"sequence": "GGGCCCAGGGTTCTCTGTGACCTTTGGAAGGCCTAGGGAGATTAGAGTATCGGTCGA", "binding signal": 9.36}, {"sequence": "ACCCCTGAATAGGTCTTGGAATGTGACGGCGCCTAGGGAGATTAGAGTATCGGTCGA", "binding signal": 1.5}, {"sequence": "CTTTGACACAGGCGACCTTCGCTCGGCTCGGCCTAGGGAGATTAGAGTATCGGTCGA", "binding signal": 4.27}, {"sequence": "TTCCTGAAGATCGCAGACTTTGGACTCTGCGCCTAGGGAGATTAGAGTATCGGTCGA", "binding signal": 8.57}, {"sequence": "ACATTAATCAGTCGCGTATCTGACTTTATCGCCTAGGGAGATTAGAGTATCGGTCGA", "binding signal": 0.606}, {"sequence": "GACCAGCGTGTGGCGCCATTTCAGGTCCACGCCTAGGGAGATTAGAGTATCGGTCGA", "binding signal": 1.74}, {"sequence": "TTAGCTATTTGACCTTCGGCCTCAATTATAGCCTAGGGAGATTAGAGTATCGGTCGA", "binding signal": 7.29}, {"sequence": "CCTGTCTGACAGGATGAATTTATTGCCCTCGCCTAGGGAGATTAGAGTATCGGTCGA", "binding signal": 3.21}, {"sequence": "AGCAAACCTGTCTCTCTGCATTCCTCCTGGGCCTAGGGAGATTAGAGTATCGGTCGA", "binding signal": 0.684}, {"sequence": "TGAGTATCCAAAGGTCAGTGACAAATGTCAGCCTAGGGAGATTAGAGTATCGGTCGA", "binding signal": 4.51}, {"sequence": "CACCCAGAACTTTGACCGTTTGATTATTTGGCCTAGGGAGATTAGAGTATCGGTCGA", "binding signal": 2.96}, {"sequence": "TTACCCTGCAGTGTGACCTTTGCCTTCTTGGCCTAGGGAGATTAGAGTATCGGTCGA", "binding signal": 8.09}, {"sequence": "GTACCTTGACCTTCTCTGTTAACCCTTTGCGCCTAGGGAGATTAGAGTATCGGTCGA", "binding signal": 4.52}, {"sequence": "CACTTGTAGGCCTGTGTGCATGGAGTGCACGCCTAGGGAGATTAGAGTATCGGTCGA", "binding signal": 0.798}, {"sequence": "GACCTTCAGATGCAGTCCAGAAGGTCAGGAGCCTAGGGAGATTAGAGTATCGGTCGA", "binding signal": 4.19}, {"sequence": "GTGACCTTTGCTCCAGTTCCCAATAAGTTGGCCTAGGGAGATTAGAGTATCGGTCGA", "binding signal": 5.13}, {"sequence": "CTTTCCTGGTGCCTCCTTATCTCCCCAACTGCCTAGGGAGATTAGAGTATCGGTCGA", "binding signal": 3.48}, {"sequence": "AGTGCACCTTAATAAGCACATTCCTTTCCCGCCTAGGGAGATTAGAGTATCGGTCGA", "binding signal": -0.98}, {"sequence": "TTGAACCTTGGGTCTGTAATCTCACAACTCGCCTAGGGAGATTAGAGTATCGGTCGA", "binding signal": 1.98}, {"sequence": "AGCTGACGCCCCACCCCCTCCACCCCTGCCGCCTAGGGAGATTAGAGTATCGGTCGA", "binding signal": 6.68}, {"sequence": "CAATGTGACTGGAGCAGAGCGATCAAAGGTGCCTAGGGAGATTAGAGTATCGGTCGA", "binding signal": 1.37}, {"sequence": "CTGCCCTTCTGACCTCCCAGGGATACTGTGGCCTAGGGAGATTAGAGTATCGGTCGA", "binding signal": 2.99}, {"sequence": "AATGACCTTTGTCCAGCTGTGCCGAGCCTGGCCTAGGGAGATTAGAGTATCGGTCGA", "binding signal": 4.91}, {"sequence": "AAAAGTGACCTTTGCTCCAGTTCCCAATAAGCCTAGGGAGATTAGAGTATCGGTCGA", "binding signal": 7.02}, {"sequence": "GAGTACTTGGACTTTAACCTTTAGATTACTGCCTAGGGAGATTAGAGTATCGGTCGA", "binding signal": 7.94}, {"sequence": "TGCACTTTGACCGCTCATTTGATCCTCACAGCCTAGGGAGATTAGAGTATCGGTCGA", "binding signal": 4.61}, {"sequence": "GTGGCTACCTGTGCAGATATTTAACCTTTGGCCTAGGGAGATTAGAGTATCGGTCGA", "binding signal": 4.61}, {"sequence": "GTTCTCTGGGCTTTTTGATCTTGTCACATTGCCTAGGGAGATTAGAGTATCGGTCGA", "binding signal": 1.99}, {"sequence": "AATGCCCAGGATTCCTTTTTCACTGCTCACGCCTAGGGAGATTAGAGTATCGGTCGA", "binding signal": -0.85}, {"sequence": "ATTCTCACCACTAGGAAACTGACCTTTGCTGCCTAGGGAGATTAGAGTATCGGTCGA", "binding signal": 6.07}, {"sequence": "AGATACTGAATCTCCCAGTGCTTTGATCTTGCCTAGGGAGATTAGAGTATCGGTCGA", "binding signal": 1.39}, {"sequence": "TCTTGTGGTAATCTCTTTTGTGTTAGAGGGGCCTAGGGAGATTAGAGTATCGGTCGA", "binding signal": 1.02}, {"sequence": "ATGCCCCATGGTAAGAACTACAGTTGACCTGCCTAGGGAGATTAGAGTATCGGTCGA", "binding signal": 4.71}, {"sequence": "GTTGGTTTCTGGGATTTGTACAAGTGATTGGCCTAGGGAGATTAGAGTATCGGTCGA", "binding signal": 1.63}, {"sequence": "TAACGGTGAGGGAGGAGACTTTGACCTCTGGCCTAGGGAGATTAGAGTATCGGTCGA", "binding signal": 7.45}, {"sequence": "ATTTCTAGGTTTGATCTTTGCCCTACAATTGCCTAGGGAGATTAGAGTATCGGTCGA", "binding signal": 6.36}]}]}
